Bioassay records as filed in PubChem.
S2 tox = cell viability loss in ATXN counter-screen. 400,000 tested, 0.49% active. AID 651635. S2 cells (HEK-293 line with an ATXN2-luciferase reporter) viability, CellTiter-Fluor protease fluorescence, 24 h. Potency, µM (highest dose often 56.7 µM), usual class: cytotoxic; further: nearly all actives have a fitted effect of over 40% in size
TDP1 cell noCPT = qHTS for Inhibitors of human tyrosyl-DNA phosphodiesterase 1 (TDP1): qHTS in cells in absence of CPT; DT40 Tdp1-/- hTDP1 cells, no CPT, ATP luminescence, 48 h; Potency, µM (series often up to 46.2 µM), actives largely listed as inhibitors; 420,000 tested, 15% active; AID 686978, 2013; further: nearly all actives have a fitted effect of over 55% in size
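Growth of hTDP1-complemented DT40 Tdp1-knockout cells is measured by ATP luminescence after at least 48 hr compound exposure at 37 °C, with DMSO substituting for the 20 nM CPT used in the parallel screen.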
TGFb inhibitor = inhibitors of TGF-b signaling; HepG2 CAGA-GFP TGF-b/SMAD3 reporter, GFP fluorescence, 18 h; TGF-beta stimulated, 500 pg/mL final; Potency, µM (titrated, usually from 46.1 µM), hits mostly inhibitors; 410,000 tested, 1.2% active; further: nearly all actives have a fitted effect of over 65% in size
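GFP signal (ex488/em500-530) from TGF-beta-stimulated HEPG2 CAGA-GFP cells, 500 pg/mL final, 18 h at 37 degrees C in DMEM plus 1% FBS, normalized to unstimulated and DMSO-stimulated controls.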
HepG2 tox = kills HepG2 cells in TGF-b inhibitor counter-screen | 410,000 tested, 0.76% active | HepG2 CAGA-GFP viability, ATP luminescence, 18 h | Potency, µM (titrated, usually from 46.1 µM), actives largely listed as cytotoxic
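HepG2 CAGA-GFP cells (1000/well, DMEM with 1% FBS) received compound, then TGF-beta at 500 pg/mL final, and were incubated 18 hours at 37 degrees C. Viability was read by CellTiter-Glo luminescence. Media-only wells were set as complete cell-killing and DMSO as no toxicity.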
DT40 TDP1 CPT = growth inhibition of DT40 Tdp1-/-;hTDP1 cells with camptothecin (screen for TDP1 inhibitors). chicken DT40 Tdp1-/-;hTDP1 cells + 20 nM CPT, ATP luminescence, 48 h. Potency, µM (highest dose often 46.2 µM), hits mostly inhibitors. 420,000 tested, 12% active; further: nearly all actives have a fitted effect of over 55% in size
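Cell growth measured by CellTiter-Glo luminescence after a minimum 48 h, 37 C compound exposure with 20 nM CPT in Tdp1-knockout DT40 cells stably expressing hTDP1, seeded 400/well; qHTS titration format.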
ATXN2 expr inh = ATXN2 expression inhibition; HEK-293 ATXN2-luciferase reporter, luminescence, 24 h; Potency, µM (highest dose often 57 µM), usual class: inhibitors; 360,000 tested, 0.72% active; further: nearly all actives have a fitted effect of over 55% in size
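qHTS (up to 57 uM final) was run with 24 h compound exposure of reporter cells at 37 °C. Each well was multiplexed: SteadyGlo luminescence measured ATXN2-luciferase expression after a fluorogenic Gly-Phe-AFC viability readout (25 uM final).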
Large screens that a line does not name were inactive. Hits are enriched below; roughly 17% of the tested compounds scored in any of these assays. The call rests on the fitted dose curve; in most records, active means well fitted curve in the direction sought with a large enough effect; inconclusive means small, poorly fitted or top-dose-only effect, or another doubt; inactive means no such curve, though single readings can be large; an effect the other way counts as inactive or inconclusive.

Cc1ccc(CNC(=O)CSc2ccsc2[N+](=O)[O-])cc1	TDP1 cell noCPT 10µM, DT40 TDP1 CPT inconclusive
CS(=O)(=O)/C(C#N)=C/c1cccn1S(=O)(=O)c1cccc2ccccc12	TDP1 cell noCPT 16µM, DT40 TDP1 CPT 16µM
COc1ccc(/C=C2\Sc3ccc(C(=O)NCCN4CCCCCC4)cc3N(C)C2=O)cc1	TDP1 cell noCPT 23µM, TGFb inhibitor inconclusive, DT40 TDP1 CPT inconclusive (no result: ATXN2 expr inh)
CCC(=O)N1CCc2cc(Br)cc(S(=O)(=O)NCCc3ccccc3Cl)c21	S2 tox inconclusive, TDP1 cell noCPT 20.6µM, TGFb inhibitor inconclusive, DT40 TDP1 CPT 16.4µM
CCN(CC)C(=O)Cn1c(SCC(=O)Nc2ccc(C)c(C)c2)nc2ccccc21	S2 tox inconclusive, TDP1 cell noCPT inconclusive, DT40 TDP1 CPT inconclusive
CN(C(=O)COC(=O)c1cc(S(=O)(=O)N2CCCCC2)ccc1Cl)c1ccccc1	TDP1 cell noCPT inconclusive, DT40 TDP1 CPT inconclusive (no result: ATXN2 expr inh)
Cn1c(N)c(C(=O)COC(=O)/C=C/c2ccc(Cl)cc2Cl)c(=O)n(C)c1=O	TDP1 cell noCPT 16µM, DT40 TDP1 CPT inconclusive
CC(=O)Oc1c(C)c2c3c(c1OC(C)=O)[C@@H](C)CC[C@@H]3[C@@H](C)C[C@H]2C=C(C)C	TDP1 cell noCPT inconclusive, DT40 TDP1 CPT inconclusive
COc1cccc(C(=O)NCCNC(=O)c2ccccn2)c1	none
CN(C)c1cccc2c1c(NC(=O)Nc1ccc(Cl)cc1Cl)nn2C	none (no result: ATXN2 expr inh)
COc1ccc2c(c1)c1ccc3c(c1n2C)C(=O)C=CC3=O	TDP1 cell noCPT 0.52µM, TGFb inhibitor inconclusive, DT40 TDP1 CPT 0.73µM (no result: ATXN2 expr inh)
CCC1(C)Cc2ccccc2-c2nc(NCCCO)n(-c3ccccc3)c(=O)c21 (centres undefined)	TDP1 cell noCPT 4.11µM, DT40 TDP1 CPT 2.06µM
O=C(CN1CCN(C(c2ccccc2)c2ccccc2)CC1)N1CCN(c2ccccc2)CC1	TDP1 cell noCPT 18µM, TGFb inhibitor inconclusive, DT40 TDP1 CPT inconclusive (no result: ATXN2 expr inh)
COc1ccc(/C=C(/C(=O)c2cccs2)N2C=CC=CC2=C(C#N)C#N)cc1	S2 tox inconclusive, TDP1 cell noCPT 1.2µM, TGFb inhibitor inconclusive, HepG2 tox 11µM, DT40 TDP1 CPT 1.2µM (no result: ATXN2 expr inh)
Fc1ccc(Nc2nc(NCc3ccccc3)nc3ccsc23)cc1	S2 tox inconclusive, TDP1 cell noCPT 9.2µM, TGFb inhibitor inconclusive, HepG2 tox 13µM, DT40 TDP1 CPT 8.2µM, ATXN2 expr inh inconclusive
CN(C)S(=O)(=O)c1cccc(NC(=O)c2ccccc2OCc2ccc(F)cc2)c1	TDP1 cell noCPT inconclusive, DT40 TDP1 CPT 14.6µM
O=C(/C=C/c1ccco1)Nc1ccc(N2CCCC2)cc1	none
CCCC(=O)N=c1sc2c(OC)ccc(OC)c2n1C	none
Cc1ccc(OCCCN2CCCC2)c(C)c1	none
COc1ccccc1N1CCN(C(=O)c2ccc(Cl)c(S(=O)(=O)N3CCOCC3)c2)CC1	TDP1 cell noCPT inconclusive, TGFb inhibitor inconclusive, DT40 TDP1 CPT 26µM
Cc1sc2ncnc(N3CCC(C(=O)Nc4nnc(CC(C)C)s4)CC3)c2c1C	TDP1 cell noCPT 23µM, DT40 TDP1 CPT inconclusive
COc1ccc(-c2csc(NC(CO)c3nc4ccccc4n3Cc3ccc(C)cc3)n2)cc1 (centres undefined)	S2 tox inconclusive, TDP1 cell noCPT inconclusive, TGFb inhibitor inconclusive, DT40 TDP1 CPT 25.9µM
COc1ccc(C2c3c(ncn(CCN4CCOCC4)c3=N)Oc3ccc4ccccc4c32)cc1 (centres undefined)	S2 tox inconclusive, TDP1 cell noCPT 18µM, DT40 TDP1 CPT inconclusive
O=C1C=C(c2cccc3c2sc2ccccc23)C[C@@H](c2ccc(Cl)cc2)C1	TDP1 cell noCPT inconclusive, DT40 TDP1 CPT inconclusive
OC(c1ccccc1)(c1nc(-c2ccc3c(c2)OCO3)cs1)C(F)(F)F (centres undefined)	TDP1 cell noCPT inconclusive, TGFb inhibitor inconclusive, DT40 TDP1 CPT inconclusive
Cc1onc(-c2ccccc2)c1C(=O)N1CCc2ccccc21	TDP1 cell noCPT inconclusive, DT40 TDP1 CPT inconclusive
COc1ccc(NC(=O)COC(=O)Cn2cnc3ccccc32)cc1	none
O=[N+]([O-])c1ccc2c(c1)C(N1CCN(CCO)CC1)Cc1ccc(F)cc1S2 (centres undefined)	S2 tox inconclusive, TDP1 cell noCPT inconclusive, TGFb inhibitor inconclusive, DT40 TDP1 CPT inconclusive
Cc1c(CCNC(=O)C(C)(C)C)sc2nc(-c3ccc(F)cc3)nn12	TDP1 cell noCPT 25.9µM, DT40 TDP1 CPT inconclusive (no result: S2 tox, TGFb inhibitor, ATXN2 expr inh)
COc1ccc(CN2C(=O)C(Cc3ccccc3)Nc3ncnc(N4CCN(c5ccccc5)CC4)c32)cc1 (centres undefined)	TDP1 cell noCPT inconclusive, TGFb inhibitor inconclusive, DT40 TDP1 CPT inconclusive
Cc1ccc(N(C(=O)c2sc(C)nc2C)C(C(=O)NCc2ccco2)c2ccccc2)cc1 (centres undefined)	TDP1 cell noCPT inconclusive, DT40 TDP1 CPT inconclusive
COc1ccccc1Cc1c(-c2ccc(C#N)cc2)nc2c(Cl)cc(C(F)(F)F)cn12	TDP1 cell noCPT 15µM, DT40 TDP1 CPT 23µM (no result: TGFb inhibitor, HepG2 tox)
COc1ccccc1NC(=O)Nc1nn(C)c2cccc(N(C)C)c12	TDP1 cell noCPT 16µM, DT40 TDP1 CPT 15µM
C=CCN(CC(O)c1cccc([N+](=O)[O-])c1)C(C)CCc1ccccc1 (centres undefined)	TDP1 cell noCPT 20.6µM, DT40 TDP1 CPT inconclusive
C/C(=N\NC(=O)c1[nH]c2c([N+](=O)[O-])cc(C)cc2c1-c1ccccc1)c1cccnc1	TDP1 cell noCPT 15µM, TGFb inhibitor inconclusive, DT40 TDP1 CPT 26µM
Cc1c2cn[nH]c(=O)c2c(C)n1-c1ccccc1	none
Cc1ccc(C)c(S(=O)(=O)N2CCCOC2CNC(=O)C(=O)NCCC2=CCCCC2)c1 (centres undefined)	TDP1 cell noCPT 23µM, DT40 TDP1 CPT inconclusive
COc1ccc(-n2ncc3c(NC(C)(C)CO)ncnc32)cc1	none
CCCC(C)NC(=O)c1ccccc1SC (centres undefined)	none
CCc1nc2ccc(C(=O)N(CC)CCN(C)C)cn2c1N(C)Cc1nccs1	none
Cc1ccc(Cl)cc1N1CCN(CCCNc2ncnc3onc(-c4ccc(F)cc4)c23)CC1	TDP1 cell noCPT 18.4µM, DT40 TDP1 CPT 14.6µM
